Experimental data as given in PubChem BioAssay (Tox21).
Inconclusive results are not listed. Activity calls are given as the source filed them. Calls follow the shape of the full dose curve.

Assays:
[1] = target: Acetylcholinesterase (Homo sapiens) (UniProt P22303); experiment: Acetylcholinesterase (AChE) small molecule antagonists: colormetric cell-based qHTS assay (AID 1347395); also: nearly all actives have a fitted effect of over 30% in size
Summary of the method: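 Colorimetric readout: DTNB quantifies thiocholine from acetylthiocholine hydrolysed by endogenous AChE of SH-SY5Y cells (2,000/well, plated overnight). Compound pretreatment 30 min, substrate incubation 90 min, both 37 C.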

[2] = target: Acetylcholinesterase (Homo sapiens) (UniProt P22303); experiment: Acetylcholinesterase (AChE) small molecule antagonists: enzyme-based qHTS assay (AID 1347397); settings: Potency: AChE enzyme activity inhibition; outcome: AChE enzyme activity inhibition; also: nearly all actives have a fitted effect of over 55% in size
Summary of the method: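 Absorbance-based detection of thiocholine with DTNB served as the read-out. Recombinant human AChE was exposed to compound for 30 min at RT before a 10 min RT incubation with acetylthiocholine.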

[3] = target: Acetylcholinesterase (Homo sapiens) (UniProt P22303); experiment: Acetylcholinesterase (AChE) small molecule antagonists: fluorescence cell-based qHTS assay (AID 1347398); settings: Potency: AChE activity; outcome: AChE activity; also: nearly all actives have a fitted effect of over 50% in size
Summary of the method: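 Fluorimetric cell-based assay: intact SH-SY5Y cells, 30 min compound preincubation at 37 C, acetylthiocholine substrate with thiol probe Thiolite Green, 40 min RT development, fluorescence 490/520 nm.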

[4] = target: Acetylcholinesterase (Homo sapiens) (UniProt P22303); experiment: Acetylcholinesterase (AChE) small molecule antagonists: enzyme-based qHTS assay with human liver microsomes (AID 1347399); settings: Potency: qHTS inhibition; outcome: qHTS inhibition; also: nearly all actives have a fitted effect of over 60% in size
Summary of the method: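 Recombinant human AChE (50 mU/mL in the enzyme mix) and human liver microsomes (0.25 mg/mL final) were preincubated with compound and NADPH (0.25 mg/mL final) for 30 min at 37 C. Acetylthiocholine/DTNB was then added; thiocholine was read colorimetrically after 10 min at room temperature.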
% is scaled to controls: 0 for no effect and ±100 for the full control effect.

Chain of Acetylcholinesterase (Homo sapiens) (P22303 whole entry, looked up): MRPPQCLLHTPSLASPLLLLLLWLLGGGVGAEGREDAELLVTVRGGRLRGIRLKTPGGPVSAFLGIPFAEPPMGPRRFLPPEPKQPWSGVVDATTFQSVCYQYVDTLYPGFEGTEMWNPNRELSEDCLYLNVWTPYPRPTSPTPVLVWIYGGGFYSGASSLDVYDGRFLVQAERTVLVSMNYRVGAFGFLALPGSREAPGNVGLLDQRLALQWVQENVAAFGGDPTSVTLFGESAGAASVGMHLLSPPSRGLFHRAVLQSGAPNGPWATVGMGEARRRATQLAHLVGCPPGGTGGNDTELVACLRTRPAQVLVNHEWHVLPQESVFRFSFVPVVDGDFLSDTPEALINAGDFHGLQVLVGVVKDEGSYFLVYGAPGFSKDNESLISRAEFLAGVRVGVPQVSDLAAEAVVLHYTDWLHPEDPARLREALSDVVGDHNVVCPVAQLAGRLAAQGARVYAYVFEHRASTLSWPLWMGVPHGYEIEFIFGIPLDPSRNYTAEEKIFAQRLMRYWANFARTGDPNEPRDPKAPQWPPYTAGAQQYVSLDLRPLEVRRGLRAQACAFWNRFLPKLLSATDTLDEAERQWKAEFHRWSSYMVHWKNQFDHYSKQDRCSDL

CC1(CO)CN(c2ccccc2)NC1=O (centres undefined)
inactive: Potency [1] | Potency [2] | Potency [3] | Potency [4]

Cc1ccnc(N)c1
inactive: Potency [1] | Potency [2] | Potency [3] | Potency [4]

C=C(C)C(=O)OCCCC
inactive: Potency [1] | Potency [2] | Potency [3] | Potency [4]

Oc1cccc2c(O)cccc12
inactive: Potency [1] | Potency [2] | Potency [3] | Potency [4]

ClC(Cl)(Br)Br
inactive: Potency [1] | Potency [2] | Potency [3] | Potency [4]

Oc1ccc(-c2ccc(O)cc2)cc1
inactive: Potency [1] | Potency [2] | Potency [3] | Potency [4]

CO[Si](CCCNc1ccccc1)(OC)OC
inactive: Potency [1] | Potency [2] | Potency [3] | Potency [4]

CCN(Cc1cccc(S(=O)(=O)O)c1)c1ccc(C(=C2C=CC(=[N+](CC)Cc3cccc(S(=O)(=O)O)c3)C=C2)c2ccc(O)cc2S(=O)(=O)[O-])cc1
inactive: Potency [1] | Potency [2] | Potency [3] | Potency [4]

Brc1cc(-c2ccc(Br)c(Br)c2Br)cc(Br)c1Br
inactive: Potency [1] | Potency [2] | Potency [3] | Potency [4]

C=CCCC(=O)O
inactive: Potency [1] | Potency [2] | Potency [3] | Potency [4]

Nc1ncnc2c1ncn2Cc1c(F)cccc1Cl
inactive: Potency [1] | Potency [2] | Potency [3] | Potency [4]

FC1(F)C(F)(F)C(F)(F)C2(F)C(F)(C1(F)F)C(F)(F)C(F)(F)C1(F)C(F)(F)C(F)(F)C(F)(F)C(F)(F)C12F (centres undefined)
inactive: Potency [1] | Potency [2] | Potency [3] | Potency [4]

Cc1cccc(C)c1NC(=O)C(C)N (centres undefined)
inactive: Potency [1] | Potency [2] | Potency [3] | Potency [4]

NC(=O)c1cc[n+](CC2=C(C(=O)[O-])N3C(=O)[C@@H](NC(=O)Cc4cccs4)[C@H]3SC2)cc1
inactive: Potency [1] | Potency [2] | Potency [3] | Potency [4]

N#Cc1c(F)cccc1F
inactive: Potency [1] | Potency [2] | Potency [3] | Potency [4]

Cc1cccc(CN2CCN(C(c3ccccc3)c3ccc(Cl)cc3)CC2)c1 (centres undefined)
inactive: Potency [1] | Potency [2] | Potency [3] | Potency [4]

CC(=O)O[C@@H]1CC2CCC1(C)C2(C)C (some centres undefined)
inactive: Potency [1] | Potency [2] | Potency [3] | Potency [4]

CCCC(=O)OCCc1ccccc1
inactive: Potency [1] | Potency [2] | Potency [3] | Potency [4]

CC(C)(O)C(=O)O
inactive: Potency [1] | Potency [2] | Potency [3] | Potency [4]

CC(Cc1ccccc1)(NC(=O)CN)c1ccccc1 (centres undefined)
inactive: Potency [1] | Potency [2] | Potency [3] | Potency [4]

O=C1OC(CN2CCOCC2)CN1/N=C/c1ccc([N+](=O)[O-])o1 (centres undefined)
inactive: Potency [1] | Potency [2] | Potency [3] | Potency [4]

CCOC(OCC)C(=O)c1ccccc1
inactive: Potency [1] | Potency [2] | Potency [3] | Potency [4]

O=S1OCCO1
inactive: Potency [1] | Potency [2] | Potency [3] | Potency [4]

Cc1cccn2c(=O)c(-c3nnn[nH]3)cnc12
inactive: activity, negative = inhibition [1] -0.311% [at 23.6 µM] | activity change, negative = inhibition [2] -2.02% [at 23.6 µM] | activity change, negative = inhibition [3] -17.5% [at 23.8 µM] | activity change, negative = inhibition [4] -5.01% [at 23.6 µM]

OC1CCC(C2CCCCC2)CC1 (centres undefined)
inactive: Potency [1] | Potency [2] | Potency [3] | Potency [4]

C=C(C)[C@@H]1CC[C@@H](C)C[C@@H]1O
inactive: Potency [1] | Potency [2] | Potency [3] | Potency [4]

N#CCc1cccc(C(F)(F)F)c1
inactive: Potency [1] | Potency [2] | Potency [3] | Potency [4]

O=C1Nc2ccc(Cl)cc2[C@@](C#CC2CC2)(C(F)(F)F)O1
inactive: Potency [1] | Potency [2] | Potency [3] | Potency [4]

O=C1CCCCCO1
inactive: Potency [1] | Potency [2] | Potency [3] | Potency [4]

CCCCCCCC[Si](OCC)(OCC)OCC
inactive: Potency [1] | Potency [2] | Potency [3] | Potency [4]

Nc1cccc2c(N)cccc12
inactive: Potency [1] | Potency [2] | Potency [3] | Potency [4]

CCN(CC)CCc1nc(-c2ccccc2)no1
inactive: Potency [1] | Potency [2] | Potency [3] | Potency [4]

CCC(=O)OCCOc1ccccc1
inactive: Potency [1] | Potency [2] | Potency [3] | Potency [4]

CC(=O)OC(C)(C)Cc1ccccc1
inactive: Potency [1] | Potency [2] | Potency [3] | Potency [4]

CN1[C@@H]2CC[C@H]1CC(OC(=O)C(O)c1ccccc1)C2 (some centres undefined)
inactive: Potency [1] | Potency [2] | Potency [3] | Potency [4]

O=C1CCCC(=O)C1
inactive: Potency [1] | Potency [2] | Potency [3] | Potency [4]

NC(=O)Nc1ccc(Cl)cc1
inactive: Potency [1] | Potency [2] | Potency [3] | Potency [4]

CCCCCC(C)OC(=O)COc1ccc(Cl)c2cccnc12 (centres undefined)
inactive: Potency [1] | Potency [2] | Potency [3] | Potency [4]

CCOc1ccc(NS(=O)(=O)c2ccc(N)cc2)nn1
inactive: Potency [1] | Potency [2] | Potency [3] | Potency [4]

CCOC(=O)[C@@H](C)Oc1ccc(Oc2nc3ccc(Cl)cc3o2)cc1
inactive: Potency [1] | Potency [2] | Potency [3] | Potency [4]

CCCN(CCC)C(=O)C(CCC(=O)O)NC(=O)c1ccccc1 (centres undefined)
inactive: Potency [1] | Potency [2] | Potency [3] | Potency [4]
